17 molecules from PubChem BioAssay (NCATS) can be followed below.

Records with an inconclusive call do not appear. Where a call stands in place of a potency, no number is given. Calls of active or inactive are those of the source. Calls follow the shape of the dose curve; as a rule, active = well fitted inhibition curve with a large enough effect; inconclusive = small, poorly fitted or top-dose-only effect, or effect the other way; inactive = flat fitted curve, though single readings scatter.
Potency is read from the fitted curve at half-maximal effect.

Sequence of ATPase family AAA domain-containing protein 5 (Homo sapiens) (Q96QE3 whole entry, looked up, the tested form may be a part): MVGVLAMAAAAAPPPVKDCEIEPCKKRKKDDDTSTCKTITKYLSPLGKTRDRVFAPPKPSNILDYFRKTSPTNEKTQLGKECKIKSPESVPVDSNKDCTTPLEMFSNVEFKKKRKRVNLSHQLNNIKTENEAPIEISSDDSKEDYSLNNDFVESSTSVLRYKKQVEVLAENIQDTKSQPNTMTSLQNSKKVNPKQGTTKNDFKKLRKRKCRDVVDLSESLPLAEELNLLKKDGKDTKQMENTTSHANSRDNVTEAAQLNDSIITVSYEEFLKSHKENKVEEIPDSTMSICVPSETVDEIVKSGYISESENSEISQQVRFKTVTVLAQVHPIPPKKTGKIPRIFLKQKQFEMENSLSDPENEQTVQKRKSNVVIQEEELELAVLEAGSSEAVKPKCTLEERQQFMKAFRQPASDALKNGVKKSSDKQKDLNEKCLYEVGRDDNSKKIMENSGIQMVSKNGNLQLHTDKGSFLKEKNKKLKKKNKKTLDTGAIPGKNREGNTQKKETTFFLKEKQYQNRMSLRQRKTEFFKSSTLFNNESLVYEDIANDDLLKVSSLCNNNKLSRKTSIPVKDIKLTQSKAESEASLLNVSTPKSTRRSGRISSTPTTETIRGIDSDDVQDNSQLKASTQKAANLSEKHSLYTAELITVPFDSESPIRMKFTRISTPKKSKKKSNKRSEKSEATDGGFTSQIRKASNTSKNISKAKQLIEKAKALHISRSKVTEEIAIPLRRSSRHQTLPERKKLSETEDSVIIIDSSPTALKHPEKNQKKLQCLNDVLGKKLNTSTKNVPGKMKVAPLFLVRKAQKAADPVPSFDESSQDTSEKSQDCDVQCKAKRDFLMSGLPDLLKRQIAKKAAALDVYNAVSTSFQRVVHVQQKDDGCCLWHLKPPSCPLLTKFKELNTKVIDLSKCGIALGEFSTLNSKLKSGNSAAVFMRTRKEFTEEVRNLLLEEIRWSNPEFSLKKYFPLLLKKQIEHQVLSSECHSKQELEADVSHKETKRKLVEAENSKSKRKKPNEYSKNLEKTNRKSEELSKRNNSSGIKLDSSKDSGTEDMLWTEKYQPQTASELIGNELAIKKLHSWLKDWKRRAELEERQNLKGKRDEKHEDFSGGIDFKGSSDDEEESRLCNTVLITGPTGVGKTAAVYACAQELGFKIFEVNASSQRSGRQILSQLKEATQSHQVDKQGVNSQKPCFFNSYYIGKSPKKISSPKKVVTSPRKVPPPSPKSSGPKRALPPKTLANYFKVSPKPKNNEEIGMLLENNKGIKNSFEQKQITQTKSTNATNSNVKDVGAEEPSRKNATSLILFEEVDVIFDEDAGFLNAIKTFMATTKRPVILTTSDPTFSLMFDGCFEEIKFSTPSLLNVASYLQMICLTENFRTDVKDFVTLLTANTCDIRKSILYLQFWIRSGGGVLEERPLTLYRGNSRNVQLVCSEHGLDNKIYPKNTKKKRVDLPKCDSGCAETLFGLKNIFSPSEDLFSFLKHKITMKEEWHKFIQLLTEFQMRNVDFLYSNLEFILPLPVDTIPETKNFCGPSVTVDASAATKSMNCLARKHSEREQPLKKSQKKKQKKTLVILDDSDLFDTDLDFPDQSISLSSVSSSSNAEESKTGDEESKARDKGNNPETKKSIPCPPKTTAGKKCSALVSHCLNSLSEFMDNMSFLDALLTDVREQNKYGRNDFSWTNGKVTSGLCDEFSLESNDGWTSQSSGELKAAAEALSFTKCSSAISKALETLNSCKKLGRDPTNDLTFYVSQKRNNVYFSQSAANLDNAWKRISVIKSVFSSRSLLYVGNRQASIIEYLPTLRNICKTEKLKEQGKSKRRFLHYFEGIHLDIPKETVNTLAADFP

The target of the experiment is ATPase family AAA domain-containing protein 5 (Homo sapiens) (UniProt Q96QE3). In words: Validation screen for small molecules that inhibit ELG1-dependent DNA repair in human embryonic kidney (HEK293T) cells expressing luciferase-tagged ELG1 (AID 493107). Also: nearly all actives have a fitted effect of over 70% in size. The conditions noted are these: HEK293T ELG1-luciferase level, luminescence, 5-fluorouridine co-treatment, 16 h; series mostly up to 46.1 µM. The text has this:
NIH Molecular Libraries Probe Production Network [MLPCN]
NIH Chemical Genomics Center [NCGC]
Assay Provider: Kyungjae Myung, NHGRI, NIH
Keywords: MLPCN, qHTS, NCGC, genotoxicity, cancer
Cancer cells divide rapidly compared to normal cells in the body. During cell division, cancer cells need to duplicate their genome by DNA replication. The failure of genome duplication leads to cancer cells' death. Therefore, inhibitors of DNA replication could specifically kill cancer cells. Based on this concept, many chemotherapeutic agents were developed and have been used to treat cancer patients. However, there are a limited number of agents available in the clinical setting, and some of those that do exist have low efficacy and severe side effects. Therefore, if we can find the compounds that effectively block DNA replication either by directly damaging DNA or by inhibiting other cellular mechanisms, the options for cancer treatment will be broadened. With this in mind, we developed a quantitative high-throughput ELG1-luciferase reporter gene assay. Small molecules that specifically block ELG1 function in response to DNA damage can be identified by monitoring the suppression of luciferase activity. Since ELG1 defines a pathway for repairing DNA damage, agents blocking ELG1 function can be used to sensitize cancer cells to chemotherapeutic agents whose mechanism of action involves the induction of DNA damage.
For genotoxicity screening, 2,000 cells in 4 uL/well were dispensed into white, solid-bottom 1536-well plates using a solenoid-based dispenser. Following transfer of 1 uL 5-Fluorouridine and 23 nL compound or DMSO vehicle by a pin tool, the plates were incubated 16 hr at 37 °C and 5% CO2. 5 ul ONE-Glo (Promega) was then added to each plate and following a 30 min incubation at room temperature, luciferase activity was quantified on a ViewLux CCD-based plate reader.
In the case of `CCCC1O[C@@H]2C[C@H]3[C@@H]4CCC5=CC(=O)C=C[C@]5(C)[C@H]4[C@@H](O)C[C@]3(C)[C@]2(C(=O)CO)O1` (some centres not stated), the Potency result was “inactive”.

Regarding `CNCCC(Oc1ccccc1C)c1ccccc1` (configuration not stated), the Potency entry was “inactive”.

As to `CN1C2CCC1CC(OC(=O)c1c[nH]c3ccccc13)C2` (configuration not stated), the Potency result is “inactive”. Next, `C[C@@H]1C(=O)NC2=Nc3cccc(Cl)c3CN21`: “inactive”; `C[N+]1(CCCCC[N+]2(C)CCCC2)CCCC1`: “inactive”. For the molecule `C[C@]12CC[C@@H]3c4ccc(O)cc4CC[C@H]3[C@@H]1CC[C@@H]2O`, the Potency entry is “inactive”. Under `CCCn1c(=O)[nH]c(=O)c2[nH]cnc21` stands “inactive”. Under `COC(=O)[C@H]1[C@H]2C[C@H]3c4[nH]c5ccccc5c4CCN3C[C@H]2CC[C@@H]1O` stands “inactive”; under `CC[C@H](C)C(=O)O[C@H]1CCC=C2C=C[C@H](C)[C@H](CC[C@@H]3C[C@@H](O)CC(=O)O3)[C@H]21`, “inactive”; under `CCC(NC(C)C)C(O)c1ccc(O)c(O)c1` (configuration not stated), “inactive”. Turning to `CC(=O)O[C@H]1C[C@@H]2CC[C@@H]3[C@H](CC[C@@]4(C)[C@H]3C[C@H]([N+]3(C)CCCCC3)[C@@H]4OC(C)=O)[C@@]2(C)C[C@@H]1[N+]1(C)CCCCC1`, the Potency entry is “inactive”. Under `COc1cc(NS(C)(=O)=O)ccc1Nc1c2ccccc2nc2ccccc12` stands 14.6 µM (active); under `O=C(O)c1cc2cc(Cc3cccnc3)ccc2o1`, “inactive”. With `CC1(C)CCC(NC(=O)[C@@H](N)CCC(=O)O)CC1`, the Potency entry was “inactive”. Next, `Nc1cc(Cl)c(NC2=NCCN2)c(Cl)c1`: “inactive”; `CC(C)COC(=O)OCN1C(=O)CN(CCN2CC(=O)N(COC(=O)OCC(C)C)C(=O)C2)CC1=O`: “inactive”.

On to `N[C@H](CO)C(=O)O`, for which the Potency result was “inactive”.
